Bioassay records: PubChem, National Center for Advancing Translational Sciences (NCATS)
KB-3-1 tox: kills parental KB-3-1 adenocarcinoma cells; hit rate 1.4% among 400,000; AID 1347075; Potency, µM (doses to about 46.1 µM), hits mostly cytotoxic; KB-3-1 viability, CellTiter-Glo ATP luminescence, 72 h; also: nearly all actives have a fitted effect of over 60% in size
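Screening of KB-3-1 cells (DMEM, 10% FBS, phenol-red free) ran from lowest to highest compound concentration; after 72 h at 37 °C viability was read luminescently and curves fitted.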
KB-V1 cytotox: kills drug-selected multidrug resistant KB-V1 cells; KB-V1 MDR cells viability, CellTiter-Glo, 72 h; Potency, µM (top dose mostly 46.1 µM), most hits filed as cytotoxic; hit rate 3.4% among 400,000; AID 1347076; also: nearly all actives have a fitted effect of over 60% in size
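KB-V1, DMEM (no phenol red) + 10% FBS; cpd pin-transferred, titration series; 72 h, 37 degrees C; CellTiter-Glo, luminescence. Data normalized, curve-fit.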
HepG2 tox: kills HepG2 cells in TGF-b inhibitor counter-screen. AID 588856. hit rate 0.76% among 410,000. Potency, µM (doses to about 46.1 µM), actives largely listed as cytotoxic. HepG2 CAGA-GFP viability, ATP luminescence, 18 h
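CellTiter-Glo luminescence gave cytotoxicity after 18 hours at 37 degrees C. The cells were HepG2 CAGA-GFP in 1% FBS DMEM, stimulated with 500 pg/mL TGF-beta after compound addition. %Activity was normalised to no-cell wells (complete cell-killing) and DMSO (no toxicity), and curves were fitted and classified.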
ATXN viability: reduces viability in counter-screen for ATXN expression inhibitors; S2 cells (HEK-293 line with an ATXN2-luciferase reporter) viability, CellTiter-Fluor protease fluorescence, 24 h; Potency, µM (doses to about 56.7 µM), actives largely listed as cytotoxic; hit rate 0.49% among 400,000; AID 651635; also: nearly all actives have a fitted effect of over 40% in size
TGFb SMAD3 inh: TGF-b pathway inhibition; HepG2 CAGA-GFP TGF-b/SMAD3 reporter, GFP fluorescence, 18 h; TGF-beta stimulated, 500 pg/mL final; Potency, µM (doses to about 46.1 µM), most hits filed as inhibitors; hit rate 1.2% among 410,000; also: nearly all actives have a fitted effect of over 65% in size
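HEPG2 CAGA-GFP cells (1000/well, DMEM with 1% FBS) were pre-incubated 2 h at 37 degrees C, given compound by pin tool, then stimulated with TGF-beta at 500 pg/mL final for 18 h before per-cell GFP fluorescence imaging.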
ATXN2 expr inh: reduces ATXN2 reporter expression in HEK-293 cells | AID 1745845 | HEK-293 ATXN2-luciferase reporter, luminescence, 24 h | hit rate 0.72% among 360,000 | Potency, µM (doses to about 57 µM), actives largely listed as inhibitors; also: nearly all actives have a fitted effect of over 55% in size
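ATXN2-luciferase reporter cells (luciferase flanked by upstream and downstream ATXN2 gene portions) were treated 24 h at 37 °C with compounds at up to 57 uM. SteadyGlo luminescence gave expression; GF-AFC fluorescence gave viability.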
Numbers stand for hits; i = inactive; ? = inconclusive; nt = not tested or not shown; ! = not confirmed by another sample. Hits are enriched below; roughly 5.9% of the tested compounds scored in any of these assays. Calls follow the shape of the dose curve; as a rule, active = well fitted curve in the direction sought with a large enough effect; inconclusive = small, poorly fitted or top-dose-only effect, or another doubt; inactive = no such curve, though single readings can be large; an effect the other way counts as inactive or inconclusive.

SMILES	KB-3-1 tox	KB-V1 cytotox	HepG2 tox	ATXN viability	TGFb SMAD3 inh	ATXN2 expr inh
Fc1ccc(CSc2ncnc3c2ncn3C2CCCCO2)cc1 (stereo not given)	i	21µM	i	i	i	i
C=CCn1c(C)c(/C=C/c2cc[n+](C)cc2)c2ccccc21	2.3µM	i	i	i	i	?
Nc1c(N(CCC2=CCCCC2)C(=O)CCCOc2ccccc2)c(=O)[nH]c(=O)n1Cc1ccccc1	i	i	i	?	i	i
Cc1cccc(-c2nc3scc(CCNS(=O)(=O)c4ccc(F)cc4C)n3n2)c1	nt	nt	i	nt	11µM	nt
COCCOC(=O)c1sc2nc[nH]c(=O)c2c1C	i	i	i	i	i	i
CSCCC(NC(=O)c1ccc([N+](=O)[O-])cc1Cl)C(=O)OCC(=O)NCCCc1ccccc1 (stereo not given)	i	i	i	i	16µM	i
O=C(NCCC1=CCCCC1)C1CCN(C(=O)N2CCOc3ccccc32)CC1	i	i	i	nt	?	nt
CNC(=S)N(Cc1ccc2c(c1)OCO2)C1CC(=O)N(c2ccc(F)cc2)C1=O (stereo not given)	?	16µM	i	i	i	i
O=C(/C=C/c1ccccc1)c1cc(Br)ccc(=O)c1O	12µM	?	i	?	16µM	20µM
Cc1cccc(Nc2nc(N)c([N+](=O)[O-])c(N3CCC(C)CC3)n2)c1	?	?	i	i	14µM	i
CCOC(=O)c1c(C)[nH]c(C(=O)OCC(=O)Nc2cc(C)ccc2OC)c1C	i	?	i	i	i	i
CCOc1ccc(NC(=O)CSc2ncc3c(n2)-c2ccccc2N(C)S3(=O)=O)cc1	i	i	i	i	i	i
Cc1ccc(NS(=O)(=O)c2cc(-c3n[nH]c(=O)c4ccccc34)ccc2C)cc1	12µM	21µM	i	?	?	i
O=Cc1cc2ccccc2nc1SCc1ccc(Cl)cc1	6.5µM	?	i	?	i	i
CCOc1ccc(-c2nc(N)ncc2Oc2ccccc2Br)c(O)c1	i	i	11µM	i	?	i
CCC1=Nc2cc(C(=O)NCc3ccco3)ccc2Sc2ccccc21	2.6µM	?	i	?	i	i
Cc1ccc(C(=O)N/N=C/c2ccc(-c3cccc(C(F)(F)F)c3)o2)cn1	6.5µM	8.2µM	i	i	?	i
Cc1nn(C)cc1C(C(=O)NC1CCCCC1)N(C(=O)Cc1cccs1)c1ccc(F)cc1 (stereo not given)	i	i	i	i	i	i
Cc1cc(C)n2nc(C(=O)NCC3Cc4cccc(-c5ccc(S(C)(=O)=O)cc5)c4O3)cc2n1 (stereo not given)	nt	nt	nt	i	nt	nt
CCC(C(=O)Nc1ccc2c(c1)OCCO2)n1nnc2ccccc2c1=O (stereo not given)	i	i	i	i	i	i
CC(C)(C)Cc1c(-c2ccc(Br)cc2)nc2ccc(Br)cn12	i	i	i	?	16µM	i
COc1ccc2[nH]c(=O)cc(C(=O)O)c2c1	i	i	i	i	i	i
C=CCn1cc(C(=O)NCCOC)c(=O)c2cc(S(=O)(=O)N3CCCCCC3)ccc21	i	i	10µM	i	?	nt
CCOC(=O)CN1C(=O)C(Sc2n[nH]c(-c3ccc(C)cc3)n2)CCc2ccccc21 (stereo not given)	i	i	i	i	i	i
CCC(=O)c1cc2c(C)cc(=O)oc2c(C)c1OC	i	?	i	i	i	i
SMILES	KB-3-1 tox	KB-V1 cytotox	HepG2 tox	ATXN viability	TGFb SMAD3 inh	ATXN2 expr inh
CSc1ccc(-c2ccc(C(=O)NCC3CCCO3)c(N3CCC(O)CC3)n2)cc1 (stereo not given)	nt	nt	nt	i	nt	nt
O=C1c2[nH]nc(-c3ccccc3O)c2C(c2ccc(Cl)cc2)N1CCc1ccccc1 (stereo not given)	nt	nt	i	nt	20µM	nt
COc1ccc(-n2ccnc(NCCc3ccc(S(N)(=O)=O)cc3)c2=O)cc1Cl	i	i	i	i	i	i
Cc1cccc(-c2nc3scc(CCNS(=O)(=O)c4ccc(F)c(C(F)(F)F)c4)n3n2)c1	nt	nt	i	nt	?	nt
Cc1ccc(-n2ncc(C(=O)NCCCN3CCc4ccccc4C3)c2C2CCN(C(=O)OC(C)(C)C)CC2)cc1C	i	i	16µM	nt	?	nt
CCOc1cccc(-c2nn3c(-c4ccco4)nnc3s2)c1	?	9.2µM	i	i	i	i
Cc1nc(C(=O)Nc2ccc(Cl)cc2Cl)nn1-c1cc(OC(C)C)c(Cl)cc1Cl	i	i	i	i	i	i
O=C(CSc1c2c(nc3ccc(Cl)cc13)CCCC2)NCCCN1CCOCC1	i	i	i	nt	?	nt
Cc1ccc(C2NC(=O)c3ccccc3N2)c(C)c1 (stereo not given)	3.7µM	5.8µM	i	?	i	i
CC1CCCC(NC(=O)CC2Nc3ccccc3NC2=O)C1C (stereo not given)	i	16µM	i	i	i	i
Cc1ccc(-c2nc3scc(CCNS(=O)(=O)c4ccc(C)c(C)c4)n3n2)cc1	nt	nt	i	nt	?	nt
COc1cccc(C(c2sc3nc(-c4ccco4)nn3c2O)N2CCC(O)CC2)c1 (stereo not given)	i	i	i	i	i	i
COc1ccc(CCN(C(=S)Nc2ccccc2)C2CC(=O)N(c3ccccc3)C2=O)cc1 (stereo not given)	i	i	i	i	i	i
CCOC(=O)c1cc2c(=O)n3cccc(C)c3nc2n(CCCOC)c1=NC(=O)c1cccnc1	i	12µM	i	i	i	i
O=C(Nc1cccs1)Nc1ccc(Br)cc1F	i	i	i	i	11.2µM	i
COC(=O)[C@]12CCCCC=C1N(CCc1ccc(OC)c(OC)c1)C(=O)[C@H](CC(=O)NCC13CC4CC(CC(C4)C1)C3)C2	?	18µM	nt	nt	nt	nt
COc1cncc(C#Cc2ccccn2)c1	i	i	nt	i	nt	i
N#Cc1ccccc1Cn1cc(/C=C/[N+](=O)[O-])c2ccccc21	?	?	7.08µM	nt	4.47µM	?
C[C@H](CO)N1C[C@H](C)[C@@H](CN(C)Cc2ccc(C(=O)O)cc2)Oc2ncc(-c3ccc(C(=O)N(C)C)cc3)cc2C1=O	i	i	i	i	i	i
CSc1nc(NCC(C)O)c2c3c(sc2n1)CN(C)CC3 (stereo not given)	i	i	i	i	i	nt
CCN(CC)c1ccc(C(=C2C=CC(=[N+](CC)CC)C=C2)c2cc(S(=O)(=O)O)ccc2S(=O)(=O)[O-])cc1	nt	nt	nt	?	nt	11µM
CCOC(=O)N1CCN(c2ncnc3c2[nH]c2ccc(OC)cc23)CC1	i	15µM	i	i	i	?
CCN(CC(O)Cn1c2ccccc2c2ccccc21)S(=O)(=O)c1ccc(F)cc1 (stereo not given)	?	12µM	i	i	?	i
Cc1ccc2ccc(C(Nc3ccccc3)c3ccc(C(C)C)cc3)c(O)c2n1 (stereo not given)	14.6µM	?	nt	nt	nt	nt
COc1cc(OC)c(/C=C/c2nccc3ccccc23)c(OC)c1	?	i	i	nt	?	nt
